The values that follow come from article PMC11006913.

What all share (assay): PBM; 200 nM protein, PBS
What all share (conditions): dsDNA, one strand shown

The target of experiment [1] is CRX (Homo sapiens, UniProt O43186 26-111).
For experiment [2], the target named is HOXA2 (Homo sapiens, UniProt O43364 129-215, R185T).
Experiment [3] addresses CRX (Homo sapiens, UniProt O43186 26-111, E42D).
The target in the next experiment is PITX2 (Homo sapiens, UniProt Q99697 72-157).
Experiment [4] addresses HOXA2 (Homo sapiens, UniProt O43364 129-215, Y150S).
In experiment [5] the target is CRX (Homo sapiens, UniProt O43186 26-111, R41L).
Experiment [6] addresses HOXA2 (Homo sapiens, UniProt O43364 129-215).
For another experiment, the target named is T1, VENTX (Homo sapiens, UniProt O95231 78-163, Y115F).
T1 sequence: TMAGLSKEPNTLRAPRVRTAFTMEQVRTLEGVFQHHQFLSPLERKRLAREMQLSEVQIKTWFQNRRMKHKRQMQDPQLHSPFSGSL

Experiment [7] concerns the target HOXA2 (Homo sapiens, UniProt O43364 129-215, R185K).
For experiment [8], the target named is ALX4 (Homo sapiens, UniProt Q9H161 200-286).
In experiment [9] the target is ALX4 (Homo sapiens, UniProt Q9H161 200-286, Q225E).
Experiment [10] concerns the target PROP1 (Homo sapiens, UniProt O75360 56-141).
Experiment [11] concerns the target PROP1 (Homo sapiens, UniProt O75360 56-141, R99H).
The target in experiment [12] is PROP1 (Homo sapiens, UniProt O75360 56-141, F88S).
Experiment [13] concerns the target ALX1 (Homo sapiens, UniProt Q15699 118-204, L144V).
Experiment [14] addresses ALX1 (Homo sapiens, UniProt Q15699 118-204, L144R).
The target of experiment [15] is ALX1 (Homo sapiens, UniProt Q15699 118-204).
Experiment [16] has as its target HOXD13 (Homo sapiens, UniProt P35453 263-343, T313R).
Experiment [17] concerns the target HOXD13 (Homo sapiens, UniProt P35453 263-343).
Experiment [18] concerns the target HOXD13 (Homo sapiens, UniProt P35453 263-343, T313A).
The target of experiment [19] is T2, NKX2-6 (Homo sapiens, UniProt A6NCS4 118-204).
T2 sequence: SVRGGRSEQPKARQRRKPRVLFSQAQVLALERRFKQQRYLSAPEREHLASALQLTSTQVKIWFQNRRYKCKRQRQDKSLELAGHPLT

For experiment [20], the target named is T3, NKX2-6 (Homo sapiens, UniProt A6NCS4 118-204, F151L).
T3 sequence: T2 sequence with F34L

Experiment [21] addresses ALX3 (Homo sapiens, UniProt O95076 139-225, N203Q).
Experiment [22] deals with ALX3 (Homo sapiens, UniProt O95076 139-225).
The target in experiment [23] is ALX3 (Homo sapiens, UniProt O95076 139-225, L168Q).
Experiment [24] addresses ALX3 (Homo sapiens, UniProt O95076 139-225, L168V).
The target in experiment [25] is ALX3 (Homo sapiens, UniProt O95076 139-225, N203S).

Positions count from the first letter of the chain named.

CRX (Homo sapiens, UniProt O43186 26-111, R41L), sequence (O43186 26-111 R41L): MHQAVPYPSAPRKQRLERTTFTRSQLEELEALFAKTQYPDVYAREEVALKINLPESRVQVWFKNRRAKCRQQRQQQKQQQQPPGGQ
CRX (Homo sapiens, UniProt O43186 26-111, E42D), sequence (O43186 26-111 E42D): as the sequence (O43186 26-111 R41L) above, with L16R, E17D counted along it
CRX (Homo sapiens, UniProt O43186 26-111), sequence (O43186 26-111): as the sequence (O43186 26-111 R41L) above, with L16R counted along it
HOXA2 (Homo sapiens, UniProt O43364 129-215, R185T), sequence (O43364 129-215 R185T): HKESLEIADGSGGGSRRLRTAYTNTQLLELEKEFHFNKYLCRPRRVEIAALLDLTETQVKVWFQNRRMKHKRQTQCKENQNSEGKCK
ALX4 (Homo sapiens, UniProt Q9H161 200-286, Q225E), sequence (Q9H161 200-286 Q225E): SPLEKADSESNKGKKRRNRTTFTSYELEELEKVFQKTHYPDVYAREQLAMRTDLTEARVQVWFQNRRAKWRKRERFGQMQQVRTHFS
ALX3 (Homo sapiens, UniProt O95076 139-225, N203Q), sequence (O95076 139-225 N203Q): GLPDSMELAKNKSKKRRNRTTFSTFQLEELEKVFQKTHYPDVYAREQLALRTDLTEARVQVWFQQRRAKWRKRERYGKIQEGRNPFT
HOXA2 (Homo sapiens, UniProt O43364 129-215, Y150S), sequence (O43364 129-215 Y150S): as the sequence (O43364 129-215 R185T) above, with Y22S, T57R counted along it
ALX1 (Homo sapiens, UniProt Q15699 118-204, L144V), sequence (Q15699 118-204 L144V): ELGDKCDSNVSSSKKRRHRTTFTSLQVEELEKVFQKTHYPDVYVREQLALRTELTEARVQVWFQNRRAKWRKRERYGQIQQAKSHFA
ALX3 (Homo sapiens, UniProt O95076 139-225, N203S), sequence (O95076 139-225 N203S): as the sequence (O95076 139-225 N203Q) above, with Q65S counted along it
ALX4 (Homo sapiens, UniProt Q9H161 200-286), sequence (Q9H161 200-286): as the sequence (Q9H161 200-286 Q225E) above, with E26Q counted along it
ALX1 (Homo sapiens, UniProt Q15699 118-204), sequence (Q15699 118-204): as the sequence (Q15699 118-204 L144V) above, with V27L counted along it
HOXD13 (Homo sapiens, UniProt P35453 263-343, T313A), sequence (P35453 263-343 T313A): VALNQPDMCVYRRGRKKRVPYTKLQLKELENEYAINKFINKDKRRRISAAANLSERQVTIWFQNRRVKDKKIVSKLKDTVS
HOXD13 (Homo sapiens, UniProt P35453 263-343, T313R), sequence (P35453 263-343 T313R): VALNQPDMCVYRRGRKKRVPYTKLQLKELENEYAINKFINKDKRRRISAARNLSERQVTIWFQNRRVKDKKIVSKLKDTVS
HOXA2 (Homo sapiens, UniProt O43364 129-215, R185K), sequence (O43364 129-215 R185K): as the sequence (O43364 129-215 R185T) above, with T57K counted along it
PROP1 (Homo sapiens, UniProt O75360 56-141, R99H), sequence (O75360 56-141 R99H): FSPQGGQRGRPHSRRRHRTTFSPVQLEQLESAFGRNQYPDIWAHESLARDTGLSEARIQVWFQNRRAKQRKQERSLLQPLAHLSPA
HOXA2 (Homo sapiens, UniProt O43364 129-215), sequence (O43364 129-215): as the sequence (O43364 129-215 R185T) above, with T57R counted along it
ALX1 (Homo sapiens, UniProt Q15699 118-204, L144R), sequence (Q15699 118-204 L144R): as the sequence (Q15699 118-204 L144V) above, with V27R counted along it
ALX3 (Homo sapiens, UniProt O95076 139-225), sequence (O95076 139-225): as the sequence (O95076 139-225 N203Q) above, with Q65N counted along it
ALX3 (Homo sapiens, UniProt O95076 139-225, L168Q), sequence (O95076 139-225 L168Q): as the sequence (O95076 139-225 N203Q) above, with L30Q, Q65N counted along it
PROP1 (Homo sapiens, UniProt O75360 56-141, F88S), sequence (O75360 56-141 F88S): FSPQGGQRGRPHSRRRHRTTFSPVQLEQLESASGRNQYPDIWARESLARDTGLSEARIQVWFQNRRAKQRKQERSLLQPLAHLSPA
ALX3 (Homo sapiens, UniProt O95076 139-225, L168V), sequence (O95076 139-225 L168V): as the sequence (O95076 139-225 N203Q) above, with L30V, Q65N counted along it
HOXD13 (Homo sapiens, UniProt P35453 263-343), sequence (P35453 263-343): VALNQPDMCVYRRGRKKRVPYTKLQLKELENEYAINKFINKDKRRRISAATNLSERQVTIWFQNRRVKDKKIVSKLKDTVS
PROP1 (Homo sapiens, UniProt O75360 56-141), sequence (O75360 56-141): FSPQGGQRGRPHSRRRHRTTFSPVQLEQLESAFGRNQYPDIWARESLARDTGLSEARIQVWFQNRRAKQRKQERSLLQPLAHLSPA

In the case of AGGATTAG, the binding signal with CRX [1] was 13.5 upbm affinity estimate (log intensity, higher = more binding, comparable within an allelic series); with HOXA2 [2] it was 9.36 upbm affinity estimate (log intensity, higher = more binding, comparable within an allelic series); with CRX [3], 13.5 upbm affinity estimate (log intensity, higher = more binding, comparable within an allelic series); in the experiment with PITX2, 13.2 upbm affinity estimate (log intensity, higher = more binding, comparable within an allelic series); in the experiment with HOXA2 [4] it was 10.7 upbm affinity estimate (log intensity, higher = more binding, comparable within an allelic series); with CRX [5], 13.3 upbm affinity estimate (log intensity, higher = more binding, comparable within an allelic series). In addition, in the experiment with HOXA2 [6], the binding signal is 9.15 upbm affinity estimate (log intensity, higher = more binding, comparable within an allelic series).

On to GTGATTAA, for which the binding signal in the experiment with CRX [1] is 12.3 upbm affinity estimate (log intensity, higher = more binding, comparable within an allelic series); with VENTX, 11.5 upbm affinity estimate (log intensity, higher = more binding, comparable within an allelic series); with HOXA2 [2], 12.7 upbm affinity estimate (log intensity, higher = more binding, comparable within an allelic series); with CRX [3], 12.2 upbm affinity estimate (log intensity, higher = more binding, comparable within an allelic series); with HOXA2 [7] it was 13.2 upbm affinity estimate (log intensity, higher = more binding, comparable within an allelic series); with CRX [5] it was 11.7 upbm affinity estimate (log intensity, higher = more binding, comparable within an allelic series).

Regarding GAGGGCCC, the binding signal with CRX [1] was 8.25 upbm affinity estimate (log intensity, higher = more binding, comparable within an allelic series); in the experiment with ALX4 [8], 7.97 upbm affinity estimate (log intensity, higher = more binding, comparable within an allelic series); with ALX4 [9] it was 7.92 upbm affinity estimate (log intensity, higher = more binding, comparable within an allelic series); in the experiment with CRX [3], 8.06 upbm affinity estimate (log intensity, higher = more binding, comparable within an allelic series); with PROP1 [10], 6.79 upbm affinity estimate (log intensity, higher = more binding, comparable within an allelic series); in the experiment with PROP1 [11] it was 6.72 upbm affinity estimate (log intensity, higher = more binding, comparable within an allelic series). The binding signal in the experiment with PROP1 [12] is 6.48 upbm affinity estimate (log intensity, higher = more binding, comparable within an allelic series); in the experiment with CRX [5], 8.14 upbm affinity estimate (log intensity, higher = more binding, comparable within an allelic series).

In the case of AAGATTAA, the binding signal with CRX [1] is 12.9 upbm affinity estimate (log intensity, higher = more binding, comparable within an allelic series); with CRX [3], 12.9 upbm affinity estimate (log intensity, higher = more binding, comparable within an allelic series); with PITX2, 12.5 upbm affinity estimate (log intensity, higher = more binding, comparable within an allelic series); with CRX [5], 12.6 upbm affinity estimate (log intensity, higher = more binding, comparable within an allelic series).

With CGGACACG, the binding signal was 8.06 upbm affinity estimate (log intensity, higher = more binding, comparable within an allelic series) in the experiment with CRX [1]; 8.04 upbm affinity estimate (log intensity, higher = more binding, comparable within an allelic series) with CRX [3]; 6.53 upbm affinity estimate (log intensity, higher = more binding, comparable within an allelic series) with ALX1 [13]; 6.6 upbm affinity estimate (log intensity, higher = more binding, comparable within an allelic series) with ALX1 [14]; 8.13 upbm affinity estimate (log intensity, higher = more binding, comparable within an allelic series) with CRX [5]; 6.41 upbm affinity estimate (log intensity, higher = more binding, comparable within an allelic series) in the experiment with ALX1 [15].

Take CACGCTCC: the binding signal with CRX [1] was 8.3 upbm affinity estimate (log intensity, higher = more binding, comparable within an allelic series); with CRX [3] it was 8.47 upbm affinity estimate (log intensity, higher = more binding, comparable within an allelic series); with HOXD13 [16], 9.56 upbm affinity estimate (log intensity, higher = more binding, comparable within an allelic series); with HOXD13 [17], 9.55 upbm affinity estimate (log intensity, higher = more binding, comparable within an allelic series); with HOXD13 [18], 9.79 upbm affinity estimate (log intensity, higher = more binding, comparable within an allelic series); with CRX [5], 8.41 upbm affinity estimate (log intensity, higher = more binding, comparable within an allelic series).

Turning to AGTTAATC, the binding signal with CRX [1] is 12.7 upbm affinity estimate (log intensity, higher = more binding, comparable within an allelic series); in the experiment with CRX [3] it was 12.7 upbm affinity estimate (log intensity, higher = more binding, comparable within an allelic series); with PITX2 it was 12.3 upbm affinity estimate (log intensity, higher = more binding, comparable within an allelic series); in the experiment with CRX [5], 12.4 upbm affinity estimate (log intensity, higher = more binding, comparable within an allelic series).

For the sequence ATAATCCA, the binding signal with CRX [1] is 13.2 upbm affinity estimate (log intensity, higher = more binding, comparable within an allelic series); with CRX [3], 13.3 upbm affinity estimate (log intensity, higher = more binding, comparable within an allelic series); with PITX2, 13 upbm affinity estimate (log intensity, higher = more binding, comparable within an allelic series); in the experiment with CRX [5] it was 13.3 upbm affinity estimate (log intensity, higher = more binding, comparable within an allelic series).

With ACGCCAGC, the binding signal is 8.41 upbm affinity estimate (log intensity, higher = more binding, comparable within an allelic series) in the experiment with CRX [1]; 8.28 upbm affinity estimate (log intensity, higher = more binding, comparable within an allelic series) with CRX [3]; 9.57 upbm affinity estimate (log intensity, higher = more binding, comparable within an allelic series) with NKX2-6 [19]; 9.3 upbm affinity estimate (log intensity, higher = more binding, comparable within an allelic series) in the experiment with NKX2-6 [20]; 8.46 upbm affinity estimate (log intensity, higher = more binding, comparable within an allelic series) with CRX [5].

With CGACTCGC, the binding signal was 8.13 upbm affinity estimate (log intensity, higher = more binding, comparable within an allelic series) with CRX [1]; 8.24 upbm affinity estimate (log intensity, higher = more binding, comparable within an allelic series) in the experiment with CRX [3]; 7.77 upbm affinity estimate (log intensity, higher = more binding, comparable within an allelic series) with ALX3 [21]; 7.61 upbm affinity estimate (log intensity, higher = more binding, comparable within an allelic series) in the experiment with ALX3 [22]; 7.85 upbm affinity estimate (log intensity, higher = more binding, comparable within an allelic series) with ALX3 [23]; 7.71 upbm affinity estimate (log intensity, higher = more binding, comparable within an allelic series) in the experiment with ALX3 [24]. Moreover, the binding signal with CRX [5] is 8.21 upbm affinity estimate (log intensity, higher = more binding, comparable within an allelic series); in the experiment with ALX3 [25], 7.81 upbm affinity estimate (log intensity, higher = more binding, comparable within an allelic series).

GGAGATTA: the binding signal in the experiment with CRX [1] was 13.2 upbm affinity estimate (log intensity, higher = more binding, comparable within an allelic series); with CRX [3], 13.2 upbm affinity estimate (log intensity, higher = more binding, comparable within an allelic series); with PITX2, 12.9 upbm affinity estimate (log intensity, higher = more binding, comparable within an allelic series); in the experiment with CRX [5], 13.1 upbm affinity estimate (log intensity, higher = more binding, comparable within an allelic series).

For AAGGATTA, the binding signal with CRX [1] is 13.4 upbm affinity estimate (log intensity, higher = more binding, comparable within an allelic series); in the experiment with CRX [3], 13.4 upbm affinity estimate (log intensity, higher = more binding, comparable within an allelic series); with PITX2 it was 13.2 upbm affinity estimate (log intensity, higher = more binding, comparable within an allelic series); with CRX [5], 13.4 upbm affinity estimate (log intensity, higher = more binding, comparable within an allelic series).
